Screens as filed in PubChem BioAssay.
KKLEB tox: cytotoxicity in KKLEB CF airway cells, primary screen, cytotoxicity control for CF NF-kB inhibitor project, cell-based, uHTS, fluorescence assay plates | KKLEB CF airway cells viability, ATPlite luminescence, overnight; hits give low values; cells stimulated with P. aeruginosa culture filtrate | activity change (cytotoxicity), % at 5 µM | 0.36% of 360,000 active;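 active = corrected activity change at or below -50% at 5 µM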
CF NFkB block: inhibitors of PAF-induced NF-kB signaling, primary screen, cell-based, GFP fluorescence, uHTS; 0.86% of 360,000 active; KKLEB NF-kB-GFP reporter, GFP fluorescence overnight; inhibition, % at 5 µM; AID 588850, 2011;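 active = at least 50% inhibition at 5 µM, scaled per plate between neutral and stimulator controls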;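 also: PAF is a Pseudomonas aeruginosa culture filtrate used as stimulus; plate controls were PAF-stimulated DMSO wells for no effect and unstimulated DMSO wells for full effect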
TRPM1 prom inh: inhibitors of MITF-dependent TRPM1 promoter reporter, primary screen, cell-based, SK-MEL-5, single point, luciferase; SK-MEL-5 TRPM1 promoter luciferase, 24 h; inhibition, % at 12.5 µM; 0.83% of 330,000 active; AID 488899, 2010;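 active = mean inhibition across replicates of 60% or more, whatever share of single replicates reaches that level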
Beta2AR agonist: beta2AR agonists driving receptor internalization, primary screen, cell-based, FAP fluorogen, flow cytometry | Beta-2 adrenergic receptor (Homo sapiens), P07550 | Am2.2-beta2AR cells | response, % (concentration not given with the values) | 0.43% of 340,000 active | AID 504454, 2011;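 active = response above a set limit, near 3 SD of response in nonfluorescent compounds, cut at about 42% in these data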
Target sequence (P07550 whole entry, looked up): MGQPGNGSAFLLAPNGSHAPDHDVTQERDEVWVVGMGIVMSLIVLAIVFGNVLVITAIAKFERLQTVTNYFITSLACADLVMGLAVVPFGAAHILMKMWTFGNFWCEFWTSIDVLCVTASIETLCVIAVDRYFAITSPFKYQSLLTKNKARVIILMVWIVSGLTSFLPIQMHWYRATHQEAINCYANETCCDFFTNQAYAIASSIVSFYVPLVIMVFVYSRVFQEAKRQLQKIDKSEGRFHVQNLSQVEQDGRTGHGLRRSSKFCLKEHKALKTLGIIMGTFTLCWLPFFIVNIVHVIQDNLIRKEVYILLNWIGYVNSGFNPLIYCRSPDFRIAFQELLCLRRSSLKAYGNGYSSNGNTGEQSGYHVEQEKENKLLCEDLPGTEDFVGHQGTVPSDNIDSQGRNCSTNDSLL
Peg3 prom inh: Peg3 promoter-driven luciferase inhibitors, primary screen, cell-based, HeLa, luciferase luminescence; HeLa PEG-Prom luciferase reporter, overnight; 1.7% of 360,000 active; inhibition, % at 20 µM;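 active = inhibition of at least 50% at 20 µM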
HIF-2a block: HIF-2a reporter inhibitors, primary screen, luminescence, 786-0 RCC cells; 786-0 RCC cells HIF-2a reporter, luciferase luminescence, overnight; inhibition, % at 18.8 µM; 0.72% of 360,000 active; AID 624352, 2012;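 active = inhibition of the luminescence signal of 40% or more relative to plate controls, in a single-dose primary screen at 18.75 µM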
CF NFkB conf: inhibitors of PAF-induced NF-kB signaling, retest, confirmation, cell-based, GFP fluorescence, single concentration; shares compounds with CF NFkB block; KKLEB CF airway cells, overnight; inhibition, % at 5 µM; 64% of 1,300 active; AID 602472, 2012; in the data active = inhibition above about 40%;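 also: stimulus PAF is a Pseudomonas aeruginosa filtrate and not platelet activating factor; plate controls were DMSO wells with stimulus for no effect and unstimulated DMSO wells for full effect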
* = called active by the depositor; · = not tested or not shown; ! = not confirmed by another sample. Hits are enriched below; roughly 2.8% of the tested compounds scored in any of these assays.

SMILES	KKLEB tox	CF NFkB block	TRPM1 prom inh	Beta2AR agonist	Peg3 prom inh	HIF-2a block	CF NFkB conf
NC1=NC(=O)C(c2ccccc2)C(=O)N1 (stereo not drawn)	4	-17	3	-5	7	18	·
Cc1ccc2c(c1)C(=O)C(=O)N2Cc1ccc(C(F)(F)F)cc1	-18	55*	11	28	3	-13	72*
CCOC(=O)C1CCN(C(=O)COc2ccc([N+](=O)[O-])cc2)CC1	10	-3	5	4	10	20	·
Cc1cc2nc(-c3nnnn3-c3c(C)cccc3C)c(=O)[nH]c2cc1C	·	·	·	·	·	16	·
Clc1cc2cccnc2c2ncccc12	-12	-36	57	-3	50	-6	·
COc1ccc(C)c2sc(N(CCN(C)C)C(=O)/C=C/c3cccs3)nc12	-35	56*	88*	22	50*	8	9
CC1=C(C(=O)OCc2ccc3c(c2)OCO3)C(c2ccc(O)c([N+](=O)[O-])c2)NC(=O)N1 (stereo not drawn)	-8	69*	-3	0	3	20	76*
Cn1nc(C(C)(C)C)cc1C(=O)N1CCCCC1c1cc(C(=O)NCc2ccccc2)no1 (stereo not drawn)	2	2	·	·	5	-14	·
CCCCCCSc1cc(-c2nc3cc(C)ccn3c2NCCCC)ccc1OC	13	1	4	1	40	-9	·
O=C(Nc1nc2c(F)cc(F)cc2s1)c1ccc([N+](=O)[O-])o1	-41	86*	·	20	-61	-256	16
c1ccc(CNc2ncnc3ccccc23)cc1	-12	50*!	5	-8	7	4	41*
Cc1ccc(CC#N)c(-c2c(CC#N)ccc(C)c2C)c1C	4	23	·	·	15	19	·
COc1ccc(COC(=O)C2=C(C)NC(=O)NC2c2ccc(OC)cc2)cc1 (stereo not drawn)	8	53*	-5	0	34	26	51*
O=C(c1cccc(NS(=O)(=O)c2ccc(F)c(F)c2)c1)N1CCN(C(c2ccccc2)c2ccccc2)CC1	2	50*	3	7	22	18	-4
Cc1cnc(C=O)c2cccc([N+](=O)[O-])c12	-38	83*	·	·	19	15	65*
Clc1ccc2nc(N3CCCCC3)[nH]c2c1	-3	-6	-25	-2	-243	-202	·
COc1ccc(/C=C/c2c([N+](=O)[O-])c(=O)n(C)c(=O)n2C)c(OC)c1	3	22	3	-2	3	30	·
CCC[n+]1c(C)sc2c3c(ccc21)CCCC3	-23	58*	67*	7	32	6	20
C[C@H]1CN([C@@H](C)CO)S(=O)(=O)c2ccc(Br)cc2O[C@@H]1CN(C)C(=O)Nc1ccc2c(c1)OCO2	6	4	·	·	21	17	·
CCOC(=O)C1=CCN(S(=O)(=O)c2cccc(Cl)c2)C1c1ccc(Br)cc1 (stereo not drawn)	-12	12	·	·	35	-7	·
COc1ccc(CC(=O)Nc2cccc(-c3nnc(-c4ccco4)o3)c2)cc1	3	-31	4	-2	22	-17	·
CCCc1c(C(=O)N/N=C(\C)c2ccc(CC(C)C)cc2)nnn1-c1nonc1N	8	-37	·	·	4	6	·
O=C(Nc1ccc2oc(=O)ccc2c1)c1ccc(-c2ccc(Cl)cc2)o1	-10	27	-3	36	45	4	·
CS(=O)(=O)Nc1ccccc1C(=O)OCC(=O)NCc1cccs1	-14	51*	8	0	2	6	7
O=C(/C=C/[C@H]1O[C@@H](n2cnc3c(NC(=O)c4ccccc4)ncnc32)[C@H](O)[C@@H]1O)NCC1CCCO1 (stereo partly drawn)	0	-26	·	·	-4	4	·
SMILES	KKLEB tox	CF NFkB block	TRPM1 prom inh	Beta2AR agonist	Peg3 prom inh	HIF-2a block	CF NFkB conf
CCCCCNC(=O)C1C(=O)Nc2ccccc2C(=O)N1c1c(C)cccc1C (stereo not drawn)	·	·	·	·	·	3	·
COc1ccccc1Cn1c(=O)c2ccccc2n2c(Sc3ncnc4sccc34)nnc12	-31	72*	19	-7	26	24	48*
CS(=O)(=O)c1ccc2nc(NC(=O)Nc3cccc(Cl)c3)sc2c1	-32	64*	-37	22	-60	-134	66*
COc1cccc(NC(=O)CN(C)CC(=O)Nc2ccc(C)c([N+](=O)[O-])c2)c1	0	66*	-15	-5	8	2	76*
COc1ccc(OC)c(N(CCN2C(=O)c3ccccc3C2=O)C(=O)CCl)c1	-42	62*	·	·	22	8	99*
O=C(O)c1ccccc1C(=O)Nc1ccccc1	14	-6	3	3	6	1	·
CC(C)C[C@H]1CNC(=S)N1C[C@H]1CCCN1C[C@H](Cc1ccc(O)cc1)N1C[C@H](CC(C)C)N(CCc2ccccc2)C1=S	-16	56*	·	·	8	-18	22
COc1cccc(CNC(=O)CN2CCC(c3nc4ccc(C)cc4[nH]3)CC2)c1	-13	56*	-1	6	5	19	10
CN(CC(=O)N1CCN(c2cccc(Cl)c2)CC1)S(=O)(=O)c1cnc[nH]1	-3	5	7	-10	0	18	·
O=c1cc(-c2ccccc2Cl)oc2c([N+](=O)[O-])c(O)cc(O)c12	14	94*	10	1	98*	-11	110*
CCn1c(=N)c(C(=O)NC)cc2c(=O)n3cccc(C)c3nc21	8	-43	7	-17	25	22	·
CC(C)C[C@H](CO)Nc1nc(Nc2cccc(Cl)c2)c2ncn(C(C)C)c2n1	-24	61*	·	2	37	-13	76*
Cc1ccc(S(=O)(=O)CCC(=O)c2ccc(F)cc2)cc1	-44	85*	11	37	32	15	26
